Test results from PubChem BioAssay (Tox21).
The source made the active and inactive calls. Calls follow the shape of the dose curve; as a rule, active = well fitted cell-killing curve with a large enough effect in the repeat runs; inconclusive = weak or mixed curves, or effect the other way; inactive = flat fitted curve, though single readings scatter.

experiment: qHTS assay to identify small molecule HDAC inhibitors - cell viability counter screen (AID 1259365); conditions: HCT-116 viability, CellTiter-Glo ATP luminescence, 2 h; series mostly up to 92.4 µM; activity change, negative = cytotoxicity: at the top concentration; also: nearly all actives have a fitted effect of over 50% in size
From the text: U.S. Tox21 Program National Center for Advancing Translational Sciences [NCATS] NIH Chemical Genomics Center [NCGC] U.S. Environmental Protection Agency [EPA] National Institutes of Environmental Health Sciences [NIEHS] National Toxicology Program [NTP] U.S. Food and Drug Administration [FDA] Tox21 Assay Overview: Histone deacetylases (HDACs) are a group of epigenetic enzymes that regulate gene expression by histone deacetylation. HDACs are capable of introducing epigenetic modifications and such aberrations contribute to the onset and progression of several human diseases, thus making HDACs a popular therapeutic target. For identifying endogenous class I/II HDAC inhibitors a homogenous, luminogenic HDAC I/II cell based assay was used to measure the relative activity of class I and II HDACs from cells. Wild type HCT-116 cells were used to screen Tox21 compound libraries for identifying class I/II HDAC inhibitors.
Tox21 Assay Protocol Summary: HCT-116 cells were dispensed at 1,500 per well in 5uL of culture medium into white solid bottom 1536-well plates (Greiner Bio-One, Monroe, NC) using a Multidrop Combi (Thermo Scientific, Waltham, MA) dispenser. The assay plates were incubated at 37 C and 5% CO2 for an overnight, and then 23nL of compounds dissolved in DMSO and positive control were transferred using a Pintool station (Wako, San Diego, CA). The assay plates were incubated at 37C and 5% CO2 for 2hr. After compound treatment, 4uL of CellTiter-Glo reagent (Promega Corporation, Madison, WI) was added to each well of the assay plates using Flying Reagent Dispenser (FRD, Aurora Discovery, San Diego, CA) and incubated the assay plates at room temperature for 30min. The luminescence signal was quantified using a ViewLux plate reader (Perkin Elmer, Shelton, CT).
% is scaled to controls: 0 for no effect and ±100 for the full control effect.

Q: For CC(C)(C)C1CCC(=O)CC1, which “activity change, negative = cytotoxicity” value is on record?
A: -0.41% (inactive)

Q: With Clc1ccnc(Cl)n1 as the compound, how does the “activity change, negative = cytotoxicity” value read?
A: 0.811% (inactive)

Q: Which “activity change, negative = cytotoxicity” value does the source give for S=C([S-])NCCNC(=S)[S-].S=C([S-])NCCNC(=S)[S-].[Mn+2].[Zn+2] here?
A: -0.911% [at 42.5 µM] (inactive)

Q: With COc1ccc2c(c1)c(CC(=O)OC/C=C(\C)CC/C=C(\C)CCC=C(C)C)c(C)n2C(=O)c1ccc(Cl)cc1 as the compound, how does the “activity change, negative = cytotoxicity” value read?
A: -2.96% [at 42.5 µM] (inactive)

Q: With Clc1nnc(Cl)c2ccccc12 as the compound, how does the “activity change, negative = cytotoxicity” value read?
A: 9.75% (inactive)

Q: Which “activity change, negative = cytotoxicity” value does the source give for CC(C)=CCC1=C(O)c2ccccc2C(=O)C1=O here?
A: -16.2% (inactive)

Q: Which “activity change, negative = cytotoxicity” value does the source give for Cc1cc(C(C#N)c2ccc(Cl)cc2)c(Cl)cc1NC(=O)c1cc(I)cc(I)c1O (stereo not given) here?
A: -0.208% [at 42.5 µM] (inactive)

Q: Which “activity change, negative = cytotoxicity” value does the source give for Nc1nc(N)nc(-c2cc(Cl)ccc2Cl)n1 here?
A: 3.84% [at 42.5 µM] (inactive)

Q: With CCO[Si](OCC)(OCC)OCC as the compound, how does the “activity change, negative = cytotoxicity” value read?
A: -1.55% (inactive)

Q: With C#C[C@]1(OC(C)=O)CC[C@H]2[C@@H]3CCC4=C[C@@H](OC(C)=O)CC[C@@H]4[C@H]3CC[C@@]21C as the compound, how does the “activity change, negative = cytotoxicity” value read?
A: -11.8% [at 42.5 µM] (inactive)

Q: With CCCCC(CC)CN1CN(CC(CC)CCCC)CC(C)(N)C1 (stereo not given) as the compound, how does the “activity change, negative = cytotoxicity” value read?
A: -6.98% [at 42.5 µM] (inactive)

Q: Which “activity change, negative = cytotoxicity” value does the source give for CN1CCCCC1CCN1c2ccccc2Sc2ccc(S(C)=O)cc21 (stereo not given) here?
A: -6.53% [at 42.5 µM] (inactive)

Q: Which “activity change, negative = cytotoxicity” value does the source give for COc1ccc(NC(=O)CC(C)=O)cc1 here?
A: 2.5% (inactive)

Q: With O=C1NC(=O)[C@@H]2CC=CC[C@H]12 as the compound, how does the “activity change, negative = cytotoxicity” value read?
A: -0.787% (inactive)

Q: Which “activity change, negative = cytotoxicity” value does the source give for COCCOc1cc2cc(C(=O)NC3CCN(C(C)C)CC3)n(CC(=O)Nc3ccc(Cl)cn3)c2cn1 here?
A: -2.76% (inactive)

Q: With [Cl][Pt-2]([Cl])([Cl])[Cl] as the compound, how does the “activity change, negative = cytotoxicity” value read?
A: 12.4% (inactive)

Q: Which “activity change, negative = cytotoxicity” value does the source give for O=C(/C=C/c1ccc(O)c(O)c1)O[C@@H](C(=O)O)[C@@H](OC(=O)/C=C/c1ccc(O)c(O)c1)C(=O)O here?
A: 0.899% (inactive)

Q: With OC1CCCc2ccccc21 (stereo not given) as the compound, how does the “activity change, negative = cytotoxicity” value read?
A: 3.1% (inactive)

Q: For O=S(=O)(O)c1ccc(Nc2nc(Nc3ccc(/C=C/c4ccc(Nc5nc(Nc6ccc(S(=O)(=O)O)cc6)nc(N(CCO)CCO)n5)cc4S(=O)(=O)O)c(S(=O)(=O)O)c3)nc(N(CCO)CCO)n2)cc1, which “activity change, negative = cytotoxicity” value is on record?
A: 4.15% [at 42.5 µM] (inactive)

Q: Which “activity change, negative = cytotoxicity” value does the source give for C#C[C@]1(O)CC[C@H]2[C@@H]3[C@H](C)CC4=C(CCC(=O)C4)[C@H]3CC[C@@]21C here?
A: 1.97% [at 42.5 µM] (inactive)

Q: With O=C(/C=C/c1ccccc1)OC/C=C/c1ccccc1 as the compound, how does the “activity change, negative = cytotoxicity” value read?
A: -4.61% (inactive)

Q: Which “activity change, negative = cytotoxicity” value does the source give for O=C(O)Cc1ccc2c(c1)C(=O)c1ccccc1CO2 here?
A: 0.827% [at 42.5 µM] (inactive)

Q: With CC1=CCC(=C(C)C)CC1 as the compound, how does the “activity change, negative = cytotoxicity” value read?
A: -3.92% (inactive)

Q: For Cc1cccc2cccnc12, which “activity change, negative = cytotoxicity” value is on record?
A: 5.09% (inactive)

Q: For O=[N+]([O-])c1ccc(F)c(Cl)c1, which “activity change, negative = cytotoxicity” value is on record?
A: -2.91% (inactive)

Q: For Cc1ccc(C(C)C)cc2c(C)ccc1-2, which “activity change, negative = cytotoxicity” value is on record?
A: -7.58% [at 42.5 µM] (inactive)

Q: Which “activity change, negative = cytotoxicity” value does the source give for C=CC(C)(CCC=C(C)C)OC=O (stereo not given) here?
A: 0.184% (inactive)

Q: With O=c1c(O)c(-c2ccc(O)cc2O)oc2cc(O)cc(O)c12 as the compound, how does the “activity change, negative = cytotoxicity” value read?
A: 3.77% (inactive)

Q: With c1ccc(C(O[C@@H]2CCCN(CCc3ccc4c(c3)OCO4)C2)c2ccccc2)cc1 as the compound, how does the “activity change, negative = cytotoxicity” value read?
A: -9.26% (inactive)

Q: With Cc1c2ccccc2c(C)c2c1ccc1ccccc12 as the compound, how does the Potency read?
A: inactive

Q: With O=C1CCc2cc(OCCCCc3nnnn3C3CCCCC3)ccc2N1 as the compound, how does the “activity change, negative = cytotoxicity” value read?
A: -1.2% [at 42.5 µM] (inactive)

Q: Which “activity change, negative = cytotoxicity” value does the source give for c1cnccn1 here?
A: 0.891% (inactive)

Q: Which “activity change, negative = cytotoxicity” value does the source give for Cc1cccc(C)c1NC(=O)c1ccc(N)cc1 here?
A: 2.62% [at 42.5 µM] (inactive)

Q: With CCc1ccc(Br)cc1 as the compound, how does the “activity change, negative = cytotoxicity” value read?
A: -0.44% (inactive)

Q: Which “activity change, negative = cytotoxicity” value does the source give for CCC(CC)(CC(=O)Nc1cccc(/C=C/c2nc(C3CCC3)cs2)c1)C(=O)O here?
A: 7.06% [at 42.5 µM] (inactive)

Q: With COc1cc(C)ccc1O as the compound, how does the “activity change, negative = cytotoxicity” value read?
A: 0.0488% (inactive)

Q: With NC[C@H]1O[C@H](O[C@H]2[C@H](O[C@@H]3O[C@H](CO)[C@@H](O)[C@H]3O)C(O)[C@H](N)C[C@@H]2N)[C@H](N)[C@@H](O)[C@@H]1O (stereo not given in full) as the compound, how does the activity change, negative = cytotoxicity read?
A: -0.0056% [at 8.39 µM] (inactive)

Q: For Cc1cc(C)c(/C=C2\C(=O)Nc3ccccc32)[nH]1, which “activity change, negative = cytotoxicity” value is on record?
A: 0.859% [at 42.5 µM] (inactive)

Q: For COC1=C(OC)C(=O)C(CCCCCCCCCCO)=C(C)C1=O, which “activity change, negative = cytotoxicity” value is on record?
A: -15% [at 42.5 µM] (inactive)

Q: For O=C(O)c1ccc2cc(C(=O)O)ccc2c1, which “activity change, negative = cytotoxicity” value is on record?
A: 0.578% (inactive)
